PubChem BioAssay (EPA / NIEHS)
Results filed as inconclusive are left out. Activity calls are given as the source filed them. Rule for the calls, unless noted: active = hit-call score of the fitted dose curve at least 0.9, where 1 is the maximum; inactive = score below 0.9.

Tests used:
[1] = target: Paired box protein Pax-6 (Homo sapiens) (UniProt P26367); experiment: ATG_Pax6_CIS: Attagene CIS-FACTORIAL HepG2 Assay for human Paired Box 6 (PAX6) (AID 2282956); details: HepG2 CIS-FACTORIAL PAX6 reporter transcription, RNA readout; actives raise or lower the signal
Outline: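 After twenty-four hours of chemical exposure, transfected HepG2 cells are harvested for RNA. Cis-promoter reporter transcripts are amplified, fluorescently labelled and sized by capillary electrophoresis, with gain and loss of signal scored against DMSO.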

[2] = ATG_PXRE_CIS: Attagene CIS-FACTORIAL HepG2 Assay for human Pregnane X Receptor Element (PXRE) (AID 2282957); details: HepG2 Attagene CIS-FACTORIAL PXRE reporter, mRNA; actives raise or lower the signal
Outline: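 Multiplexed cis-reporter assay in transiently transfected human HepG2 cells; 24 h chemical exposure. Reporter transcripts quantified by RT-PCR with fluorescent labeling and capillary electrophoresis.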

[3] = ATG_RORE_CIS: Attagene CIS-FACTORIAL HepG2 Assay for human RAR-related Orphan Receptor Element (RORE) (AID 2282959); details: HepG2 Attagene cis-factorial RORE reporter, mRNA; actives raise or lower the signal
Outline: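 Multiplexed reporter assay measuring mRNA induction from a cis promoter element in transiently transfected HepG2 cells after 24 h treatment. Detection via RT-PCR and capillary electrophoresis fluorescence; DMSO serves as baseline.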

[4] = ATG_Sox_CIS: Attagene CIS-FACTORIAL HepG2 Assay for human SRY-box transcription factor (SOX) (AID 2282960); details: HepG2 Attagene cis-factorial SOX reporter, mRNA; actives raise or lower the signal
Outline: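 Cells were transfected with reporter constructs under cis-regulatory promoters, then exposed to chemicals for 24 h. Reporter transcripts were quantified by fluorescence after RT-PCR and capillary electrophoresis; activity was fitted in both directions against DMSO.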

[5] = target: Transcription factor Sp1 (Homo sapiens) (UniProt P08047); experiment: ATG_Sp1_CIS: Attagene CIS-FACTORIAL HepG2 Assay for human Specificity Protein 1 (Sp1) (AID 2282961); details: HepG2 Sp1 cis-reporter transcription, actives raise or lower the signal
Outline: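 Measures mRNA induction of an Sp1-linked reporter in HepG2 cells 24 h post-dosing. Multiplexed reporters read by RT-PCR and capillary electrophoresis; DMSO serves as negative control and baseline.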

[6] = ATG_SREBP_CIS: Attagene CIS-FACTORIAL HepG2 Assay for human Sterol Regulatory Element Binding (SREBP) (AID 2282962); details: HepG2 Attagene cis-factorial SREBP reporter, mRNA; actives raise or lower the signal
Outline: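 Twenty-four hours after chemical dosing of transfected HepG2 cultures, reporter RNA was converted to cDNA, amplified, end-labelled with 6-FAM and resolved by capillary electrophoresis. Responses were fitted relative to DMSO.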

[7] = target: Signal transducer and activator of transcription 3 (Homo sapiens) (UniProt P40763); experiment: ATG_STAT3_CIS: Attagene CIS-FACTORIAL HepG2 Assay for human Signal Transducer and Activator of Transcription 3 (STAT3) (AID 2282963); details: HepG2, Attagene cis-factorial STAT3 reporter transcription; actives raise or lower the signal
Outline: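 After a 24 h compound incubation, total RNA from MRTU-transfected HepG2 cells was converted to cDNA and reporter sequences PCR-amplified, labelled and profiled by capillary electrophoresis. Gain and loss of signal were referenced to DMSO.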

[8] = ATG_TA_CIS: Attagene CIS-FACTORIAL HepG2 Assay for human TA Basal Promoter (AID 2282964); details: HepG2 Attagene CIS-factorial TA basal promoter reporter; actives raise or lower the signal
Outline: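 HepG2 cells transiently transfected with multiple reporter units under cis promoter elements, reporting endogenous transcription factor activity; this endpoint tracks the TA basal promoter as background control. Reporter mRNA after 24 h dosing measured by RT-PCR/capillary electrophoresis; bidirectional fits versus DMSO.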

[9] = ATG_TCF_b_cat_CIS: Attagene CIS-FACTORIAL HepG2 Assay for human T-Cell-Factor with beta-catenin (TCF/b-cat) (AID 2282965); details: HepG2 TCF/beta-catenin cis-reporter transcription, actives raise or lower the signal
Outline: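 Endogenous transcription factor activity is captured through cis-promoter reporter constructs transiently introduced into human HepG2 liver cells. Induced reporter mRNA is measured after 24 h and fitted bidirectionally relative to DMSO.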

[10] = ATG_TAL_CIS: Attagene CIS-FACTORIAL HepG2 Assay for human TAL Basal Promoter (AID 2282966); details: HepG2 Attagene cis-factorial TAL promoter reporter; actives raise or lower the signal;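 note: background control endpoint measuring basal TAL promoter reporter mRNA not a specific factor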
Outline: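 Steps: transfect HepG2 with multiple reporter transcription units; dose 24 h; isolate RNA, reverse-transcribe, PCR-amplify, label with 6-FAM, digest with HpaI; resolve by capillary electrophoresis. Bidirectional fitting against DMSO baseline.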

[11] = ATG_VDRE_CIS: Attagene CIS-FACTORIAL HepG2 Assay for human Vitamin D Receptor Element (VDRE) (AID 2282968); details: HepG2 VDRE cis-reporter transcription, actives raise or lower the signal
Outline: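 In transiently transfected HepG2 liver cells, gain or loss of reporter mRNA after 24 h exposure is scored relative to DMSO, using fluorescence detection by capillary electrophoresis of RT-PCR products.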

[12] = target: Estrogen receptor (Homo sapiens) (UniProt P03372); experiment: ATG_ERa_TRANS: Attagene TRANS-FACTORIAL HepG2 Assay for human Estrogen Receptor alpha (ERa) (AID 2282970; active = hit-call score of the fitted dose curve at least 0.9, where 1 is the maximum); details: HepG2 Attagene TRANS ERa GAL4 reporter, mRNA
Outline: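 Multiplexed cell-based reporter format in HepG2: chimeric ERa-Gal4 protein drives GAL4-UAS reporter transcription. Fluorescent reporter mRNA quantified by capillary electrophoresis 24 hours after dosing; endpoint fitted as signal gain against DMSO.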

[13] = target: X-box-binding protein 1 (Homo sapiens) (UniProt P17861); experiment: ATG_Xbp1_CIS: Attagene CIS-FACTORIAL HepG2 Assay for human X-box Binding Protein 1 (XBP1) (AID 2282972); details: HepG2 XBP1 cis-element reporter, Attagene multiplex; actives raise or lower the signal
Outline: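 After a 24-hour chemical exposure of HepG2 cells carrying cis-regulated reporters, reporter mRNA levels are assessed. Quantification uses RT-PCR, 6-FAM labelling and capillary electrophoresis. Gain- or loss-of-signal is fitted against DMSO.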

[14] = ATG_TGFb_CIS: Attagene CIS-FACTORIAL HepG2 Assay for human Transforming Growth Factor (TGF) (AID 2282967); details: HepG2 Attagene CIS TGFb reporter, mRNA transcription; actives raise or lower the signal
Outline: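 HepG2 cells transiently transfected with cis-promoter-driven multiple reporter units measure endogenous TF activity; reporter mRNA quantified at 24 h by RT-PCR, FAM labeling, HpaI digestion and capillary electrophoresis. Bidirectional fit vs DMSO.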

[15] = ATG_M_19_TRANS: Attagene TRANS-FACTORIAL HepG2 Assay for M19 Transcription Factor (Internal Marker) (AID 2282974; active = hit-call score of the fitted dose curve at least 0.9, where 1 is the maximum); details: HepG2 Attagene TRANS-FACTORIAL M19 internal marker reporter
Outline: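 After transfection of HepG2 with GAL4-UAS-driven reporter constructs, cells are dosed for 24 h. Total RNA is reverse-transcribed, reporter sequences PCR-amplified and labelled, then HpaI-digested and sized by capillary electrophoresis.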

[16] = ATG_GAL4_TRANS: Attagene TRANS-FACTORIAL HepG2 Assay for GAL4 (Internal Marker) (AID 2282976; active = hit-call score of the fitted dose curve at least 0.9, where 1 is the maximum); details: HepG2 Attagene TRANS GAL4 internal marker reporter
Outline: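 Liver HepG2 line bearing multiplexed GAL4-UAS reporter constructs; 24 h chemical treatment. Transcripts were quantified as fluorescent fragments on capillary electrophoresis after RT-PCR and HpaI cut, with activity fitted upward from DMSO.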

[17] = target: Nuclear receptor subfamily 1 group I member 3 (Homo sapiens) (UniProt Q14994); experiment: ATG_CAR_TRANS: Attagene TRANS-FACTORIAL HepG2 Assay for human Constitutive Androstane Receptor (CAR) (AID 2282969; active = hit-call score of the fitted dose curve at least 0.9, where 1 is the maximum;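 note: activators raise reporter mRNA above DMSO so AC50 marks induction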); details: HepG2 Attagene TRANS-FACTORIAL CAR reporter
Outline: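 Readout is reporter mRNA induction, quantified by fluorescent primer extension and capillary electrophoresis after RT-PCR. Cells were HepG2 transiently carrying chimeric NR-Gal4 constructs with GAL4-UAS reporters, treated for 24 h; activity scored upward from DMSO.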

[18] = target: Steroid hormone receptor ERR1 (Homo sapiens) (UniProt P11474); experiment: ATG_ERRa_TRANS: Attagene TRANS-FACTORIAL HepG2 Assay for human Estrogen-Related Receptor alpha (ERRa) (AID 2282971; active = hit-call score of the fitted dose curve at least 0.9, where 1 is the maximum); details: HepG2 Attagene TRANS reporter, ERRa transactivation
Outline: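 Signal gain relative to DMSO for an ERRa-Gal4 chimeric receptor, read as reporter mRNA by RT-PCR/capillary electrophoresis. Human HepG2 liver cells, transient multiplex reporter transfection, 24 h chemical exposure.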

[19] = target: Estrogen-related receptor gamma (Homo sapiens) (UniProt P62508); experiment: ATG_ERRg_TRANS: Attagene TRANS-FACTORIAL HepG2 Assay for human Estrogen-Related Receptor gamma (ERRg) (AID 2282977; active = hit-call score of the fitted dose curve at least 0.9, where 1 is the maximum;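 note: hits increase reporter signal over DMSO so potencies reflect activators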); details: HepG2 Attagene TRANS reporter, ERRg transactivation
Outline: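 Transient HepG2 transfectants, 24 h compound exposure, GAL4-UAS reporter mRNA by RT-PCR/6-FAM labelling/capillary electrophoresis; positive direction vs DMSO.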

Measured: AC50

Chain of Transcription factor Sp1 (Homo sapiens) (P08047 whole entry, looked up): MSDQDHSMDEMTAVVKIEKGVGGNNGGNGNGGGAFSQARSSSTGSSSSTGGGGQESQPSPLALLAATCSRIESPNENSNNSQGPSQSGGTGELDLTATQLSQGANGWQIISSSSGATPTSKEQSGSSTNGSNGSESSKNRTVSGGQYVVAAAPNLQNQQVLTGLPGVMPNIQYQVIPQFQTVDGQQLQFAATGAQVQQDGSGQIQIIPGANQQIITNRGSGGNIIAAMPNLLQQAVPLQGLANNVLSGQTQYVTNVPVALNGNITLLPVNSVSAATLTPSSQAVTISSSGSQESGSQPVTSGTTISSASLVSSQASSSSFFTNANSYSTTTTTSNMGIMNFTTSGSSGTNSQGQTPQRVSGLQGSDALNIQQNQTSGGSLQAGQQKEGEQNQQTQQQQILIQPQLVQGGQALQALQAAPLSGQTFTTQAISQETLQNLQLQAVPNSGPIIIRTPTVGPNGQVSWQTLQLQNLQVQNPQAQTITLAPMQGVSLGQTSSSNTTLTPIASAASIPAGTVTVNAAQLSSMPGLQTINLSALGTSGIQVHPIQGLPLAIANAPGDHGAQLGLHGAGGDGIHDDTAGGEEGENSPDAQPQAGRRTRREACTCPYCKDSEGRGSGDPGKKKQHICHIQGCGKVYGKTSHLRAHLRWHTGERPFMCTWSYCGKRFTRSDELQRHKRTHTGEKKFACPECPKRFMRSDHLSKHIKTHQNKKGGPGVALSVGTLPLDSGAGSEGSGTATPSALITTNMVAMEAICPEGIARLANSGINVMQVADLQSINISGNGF
Chain of Paired box protein Pax-6 (Homo sapiens) (P26367 whole entry, looked up): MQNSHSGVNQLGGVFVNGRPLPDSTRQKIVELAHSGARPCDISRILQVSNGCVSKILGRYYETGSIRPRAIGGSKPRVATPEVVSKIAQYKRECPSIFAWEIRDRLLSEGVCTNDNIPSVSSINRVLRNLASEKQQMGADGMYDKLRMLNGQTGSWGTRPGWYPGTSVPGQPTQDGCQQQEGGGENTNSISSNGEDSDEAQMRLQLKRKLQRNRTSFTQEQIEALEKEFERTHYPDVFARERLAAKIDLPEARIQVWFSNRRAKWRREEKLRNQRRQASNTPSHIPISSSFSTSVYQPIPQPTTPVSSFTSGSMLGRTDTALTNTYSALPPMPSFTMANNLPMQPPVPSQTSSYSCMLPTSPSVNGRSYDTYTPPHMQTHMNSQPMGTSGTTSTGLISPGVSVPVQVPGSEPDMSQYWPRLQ
Chain of Signal transducer and activator of transcription 3 (Homo sapiens) (P40763 whole entry, looked up): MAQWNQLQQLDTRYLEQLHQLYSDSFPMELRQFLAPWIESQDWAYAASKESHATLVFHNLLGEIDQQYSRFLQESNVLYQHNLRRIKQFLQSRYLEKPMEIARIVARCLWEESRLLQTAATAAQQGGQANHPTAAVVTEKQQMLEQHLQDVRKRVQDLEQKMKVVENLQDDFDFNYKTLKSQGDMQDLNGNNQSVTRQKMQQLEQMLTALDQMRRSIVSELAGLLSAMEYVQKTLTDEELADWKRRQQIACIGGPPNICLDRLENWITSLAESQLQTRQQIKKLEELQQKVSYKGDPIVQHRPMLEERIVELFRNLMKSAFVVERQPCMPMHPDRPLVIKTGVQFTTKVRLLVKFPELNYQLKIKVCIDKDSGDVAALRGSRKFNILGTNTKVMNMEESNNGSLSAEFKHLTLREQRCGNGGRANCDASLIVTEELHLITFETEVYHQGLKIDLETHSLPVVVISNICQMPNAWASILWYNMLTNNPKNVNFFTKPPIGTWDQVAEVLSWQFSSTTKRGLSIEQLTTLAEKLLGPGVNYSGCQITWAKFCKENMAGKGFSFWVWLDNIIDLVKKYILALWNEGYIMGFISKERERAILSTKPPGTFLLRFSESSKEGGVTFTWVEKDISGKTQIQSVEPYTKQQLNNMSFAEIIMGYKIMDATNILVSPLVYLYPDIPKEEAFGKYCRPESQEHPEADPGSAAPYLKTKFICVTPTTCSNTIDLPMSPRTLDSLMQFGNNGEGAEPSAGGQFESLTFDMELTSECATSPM
Chain of X-box-binding protein 1 (Homo sapiens) (P17861 whole entry, looked up): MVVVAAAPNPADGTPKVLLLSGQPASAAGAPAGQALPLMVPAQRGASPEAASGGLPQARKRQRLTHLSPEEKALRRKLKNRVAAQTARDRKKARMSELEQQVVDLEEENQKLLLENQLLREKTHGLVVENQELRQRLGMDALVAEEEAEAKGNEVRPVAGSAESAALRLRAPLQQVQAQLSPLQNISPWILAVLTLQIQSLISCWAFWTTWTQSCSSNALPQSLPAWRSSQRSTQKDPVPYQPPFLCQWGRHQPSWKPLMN
Chain of Estrogen receptor (Homo sapiens) (P03372 whole entry, looked up, the tested form may be a part): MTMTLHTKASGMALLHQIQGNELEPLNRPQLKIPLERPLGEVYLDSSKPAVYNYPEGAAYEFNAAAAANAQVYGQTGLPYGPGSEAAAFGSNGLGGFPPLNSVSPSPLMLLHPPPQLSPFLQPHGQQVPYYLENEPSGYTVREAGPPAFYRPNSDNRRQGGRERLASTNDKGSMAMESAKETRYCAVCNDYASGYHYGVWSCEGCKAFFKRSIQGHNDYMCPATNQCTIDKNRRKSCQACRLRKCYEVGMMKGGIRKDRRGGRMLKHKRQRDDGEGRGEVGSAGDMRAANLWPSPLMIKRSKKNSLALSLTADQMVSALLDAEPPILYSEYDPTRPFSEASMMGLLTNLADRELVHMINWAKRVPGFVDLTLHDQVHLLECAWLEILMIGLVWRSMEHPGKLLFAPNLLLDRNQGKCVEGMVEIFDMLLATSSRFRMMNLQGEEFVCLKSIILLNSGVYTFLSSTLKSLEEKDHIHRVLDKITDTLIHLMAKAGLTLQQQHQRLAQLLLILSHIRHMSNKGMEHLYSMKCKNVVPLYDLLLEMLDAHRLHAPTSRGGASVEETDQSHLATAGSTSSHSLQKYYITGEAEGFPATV
Chain of Nuclear receptor subfamily 1 group I member 3 (Homo sapiens) (Q14994 whole entry, looked up, the tested form may be a part): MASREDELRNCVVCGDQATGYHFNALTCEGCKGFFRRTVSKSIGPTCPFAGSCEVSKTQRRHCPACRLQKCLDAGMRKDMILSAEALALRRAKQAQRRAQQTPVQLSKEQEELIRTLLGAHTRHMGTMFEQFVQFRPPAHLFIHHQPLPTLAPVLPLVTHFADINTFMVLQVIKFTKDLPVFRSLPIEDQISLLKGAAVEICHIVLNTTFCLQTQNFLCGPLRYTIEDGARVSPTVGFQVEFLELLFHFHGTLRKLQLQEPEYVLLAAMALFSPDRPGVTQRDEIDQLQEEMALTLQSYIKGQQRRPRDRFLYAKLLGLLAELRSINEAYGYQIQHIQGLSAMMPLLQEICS
Chain of Steroid hormone receptor ERR1 (Homo sapiens) (P11474 whole entry, looked up, the tested form may be a part): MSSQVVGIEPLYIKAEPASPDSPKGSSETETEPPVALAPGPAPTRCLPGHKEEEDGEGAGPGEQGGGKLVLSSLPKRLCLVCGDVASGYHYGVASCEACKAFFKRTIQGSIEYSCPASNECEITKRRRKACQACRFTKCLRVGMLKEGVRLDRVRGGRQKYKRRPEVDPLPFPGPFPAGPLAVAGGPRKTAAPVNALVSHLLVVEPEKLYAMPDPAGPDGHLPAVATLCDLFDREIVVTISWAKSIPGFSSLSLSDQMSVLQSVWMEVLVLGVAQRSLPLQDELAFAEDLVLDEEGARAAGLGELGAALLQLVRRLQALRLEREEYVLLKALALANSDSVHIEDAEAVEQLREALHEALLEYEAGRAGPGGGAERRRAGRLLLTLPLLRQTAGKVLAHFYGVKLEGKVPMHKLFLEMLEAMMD
Chain of Estrogen-related receptor gamma (Homo sapiens) (P62508 whole entry, looked up, the tested form may be a part): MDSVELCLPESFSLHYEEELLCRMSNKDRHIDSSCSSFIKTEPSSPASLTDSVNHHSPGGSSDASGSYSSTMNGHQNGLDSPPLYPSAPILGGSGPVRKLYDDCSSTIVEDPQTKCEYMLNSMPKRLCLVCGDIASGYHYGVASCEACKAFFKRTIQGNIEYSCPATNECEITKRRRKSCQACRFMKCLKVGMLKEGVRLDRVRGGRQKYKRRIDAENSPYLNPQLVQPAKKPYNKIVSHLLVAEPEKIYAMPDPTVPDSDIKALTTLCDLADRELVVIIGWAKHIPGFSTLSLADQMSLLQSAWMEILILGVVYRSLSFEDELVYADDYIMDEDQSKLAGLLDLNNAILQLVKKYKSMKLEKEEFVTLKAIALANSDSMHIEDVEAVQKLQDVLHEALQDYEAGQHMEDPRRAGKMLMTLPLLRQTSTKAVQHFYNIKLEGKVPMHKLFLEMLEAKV

Cc1cc(O)c(Cl)c(C)c1Cl
active: [2] 15.1 µM | [12] 26.8 µM
not listed: [14] | [15] | [16] | [17] | [18] | [19]
inactive: all other assays above

CC1=NC(C)OC1C (stereo not drawn)
active: [2] 7.08 µM | [9] 100 µM | [11] 9.63 µM
not listed: [8] | [12] | [17] | [18] | [19]
inactive: all other assays above

O=C(Nc1ccccc1SSc1ccccc1NC(=O)c1ccccc1)c1ccccc1
active: [2] 4.44 µM | [3] 2.56 µM
not listed: [7] | [11] | [16] | [19]
inactive: all other assays above

CCN(CC)c1ccc(C(=O)c2ccccc2C(=O)O)c(O)c1
active: [2] 1.09 µM | [11] 1.7 µM
not listed: [9] | [15] | [16] | [17] | [18] | [19]
inactive: all other assays above

Cc1ccc(C2OC[C@@H]3OC(c4ccc(C)cc4)O[C@H]([C@H](O)CO)[C@@H]3O2)cc1 (stereo partly drawn)
active: [2] 12.9 µM
not listed: [12] | [15] | [17] | [18] | [19]
inactive: all other assays above

O=C(O)C(c1ccc(Cl)cc1)c1ccc(Cl)cc1
active: [2] 62.7 µM | [12] 7.33 µM
not listed: [7] | [17] | [18] | [19]
inactive: all other assays above

C[C@]12CCC(=O)C=C1CC[C@@H]1[C@@H]2C(=O)C[C@@]2(C)[C@H]1CC[C@]2(O)C(=O)CO
active: [2] 39.5 µM
not listed: [11] | [15] | [17] | [18] | [19]
inactive: all other assays above

CCc1c(C(=O)O)c(=O)cnn1-c1ccc(Cl)cc1
active: [2] 52.3 µM
not listed: [17] | [18]
inactive: all other assays above

CCCCC(CC)CCC(CC(C)C)OS(=O)(=O)O (stereo not drawn)
active: [2] 27.2 µM
not listed: [7] | [15] | [16] | [17] | [18] | [19]
inactive: all other assays above
